From ChEMBL document CHEMBL4513216, “Probing the Open Global Health Chemical Diversity Library for Multistage-Active Starting Points for Next-Generation Antimalarials” (ACS Infect Dis, 2020)
Hit rate of the full screen: of about 69,000 compounds, about 8,600 (12%) showed an effect of 50% or more. Only a selection was taken, and strong results are over-represented in it overall.

What follows are compounds tested on Plasmodium berghei (assay: Screen against P. berghei liver stage (PbLuc), transformed with Luciferase, at 10uM). Details: tested at 10 uM.
Type: functional, HepG2

Compound	INHIBITION [%]
c1cc(CN2CCCC2)cc(-n2ccnc2-c2ccncc2)c1	22.7
CC(C)(C)n1cc(C2=CCN(CCc3ccccc3)CC2)cn1	50.2
Cc1nc(CN(C)C2CCN(Cc3cccc4c3OCCO4)C2)no1 (stereo unspecified)	29.4
O=C1CCCN1CCN1CCCCC1Cn1cncn1 (stereo unspecified)	-19.2
COc1ccccc1OCC(=O)N1CCC[C@]2(C[C@@H](OC)CO2)C1	54.7
CN(CC1(O)CCN(c2ccnc3ccncc23)CC1)C(=O)CCN	-5.78
c1ccc2oc(CN3CCCC(Cn4cncn4)C3)nc2c1 (stereo unspecified)	16.34
CCC1(CO)CCCN(C(=O)c2cc(COc3ccccc3F)[nH]n2)C1 (stereo unspecified)	-39.3
CC(C)c1nnc2n1CCN(Cc1cc(Cl)c3c(c1)OCO3)C2	33.7
O=c1oc(-c2cccs2)nn1CC(O)c1ccccc1 (stereo unspecified)	0.547
CC(C)N1CCOCC2(CCCN(C(=O)c3cncn3C)C2)C1 (stereo unspecified)	76.3
O=C(c1ccc[nH]1)N1CCCn2c(CN3CCCCC3)nnc2C1	42.1
CC(=O)Nc1ccc(CCC2(NC(=O)C3CC3)CCCCC2)cn1	59.2
c1nc(N2CCOCC2)nc2c1COCC21CCN(CC2CC2)C1 (stereo unspecified)	-7.59
Cc1nn(C)c2cnn(Cc3ccc(C(=O)NC4CC4)o3)c12	16.8
O=C(Nc1ccc(F)cc1)C1CSCN1 (stereo unspecified)	3.38
COC(=O)CCN1CCCC1c1cccc2c1OCCO2 (stereo unspecified)	15.9
CC(C)n1cc(N2CC(C(=O)N3CCC(C(N)=O)CC3)CC2=O)cn1 (stereo unspecified)	-23.5
CCC(=O)N1CCN(C)C(=O)C(Cc2ccccc2-c2cccs2)C1 (stereo unspecified)	22

Compound	INHIBITION [%]
CCOCC1CN(C2CCCC2)Cc2cnn(CC3CCOCC3)c21 (stereo unspecified)	58.8
Fc1ccc(N2CCOC3(COCCN(c4ncccn4)C3)C2)cc1 (stereo unspecified)	61.1
CC(=O)N1CC(c2ccnc(Nc3ccc(C)cn3)n2)C1	-9.32
CSc1ccc(C(C(=O)O)N2CCOCC2)cc1 (stereo unspecified)	41.2
CNC(=O)CCNC(=O)CCc1c(C)nc2cc(O)nn2c1C	29.2
CCOCCC(=O)Nc1ccnn1-c1ccc(Cl)cc1	12.9
CN(C)CCn1c2c(ccc1=O)CCN(Cc1cnn(C)c1)CC2	-3.26
COc1ccc(CN2CCCC(Cn3nc(C)nc3C)C2)cc1F (stereo unspecified)	-15.8
Cc1ccnn1CC(=O)Nc1cc(-c2ccncc2)[nH]n1	63.4
CC1(C)Cc2nc(C(C)(C)C)ncc2C(NC(=O)C2(N)CC2)C1 (stereo unspecified)	-10.9
CNc1cncc(C2CCCN2Cc2ccccn2)n1 (stereo unspecified)	35.8
Cc1ccc(Sc2nccn(C)c2=O)cc1	-53.1
O=C(NCC1Cn2nnc(-c3ccoc3)c2CO1)c1ccc[nH]1 (stereo unspecified)	27.4
O=S1(=O)COCCN1Cc1ccc(Cl)c(Cl)c1	-12.5
N#Cc1cnc2cc(F)cc(F)c2c1NC1CCN(CC(N)=O)CC1	-71.1
Cc1ccc([C@@]2(O)CC[C@@H]3CN(S(=O)(=O)c4cn(C)nc4C)C[C@@H]32)cc1	32.8
Cc1cccc(CN2CCCC3(CCC(=O)N3CCN(C)C)CC2)n1 (stereo unspecified)	-6.05
c1ccc(N2CCC(NCCc3ccc(-n4cccn4)cc3)CC2)nc1	-15.3
O=C(c1cc2c(Cl)cccc2[nH]1)N1CCN(CCc2ccccn2)CC1	56.3

Compound	INHIBITION [%]
Cc1cc(N2CCCC2)c(C#N)c(C)n1	4.62
Cc1cccc(C)c1NCc1noc(C2CC2)n1	36.3
CCCC1CN(CC(C)C)C(=O)c2cccnc2O1 (stereo unspecified)	6.34
NCC1(c2cccc(C(F)(F)F)c2)CCOCC1	8.47
CN1CCCCC1c1ncc2c(n1)CCN(Cc1ccc(Cl)c(F)c1)C2 (stereo unspecified)	58.1
Cc1ncsc1CN1CC[C@H]2OCC[C@@]2(C(=O)NC2CC2)C1	-45.5
CN(Cc1cccnc1)C1CC2(CCN(C(=O)c3ccnnc3)CC2)C1	53.9
Cc1nn(C)c2c(NCc3ccc(F)cc3)nc(C3CC3)nc12	56.9
NC(=O)c1nc2c(s1)CCN(Cc1ccccc1)CC2	12.1
CCc1nnc(CN(CC)C(=O)C2CC(=O)N(CC)C2)o1 (stereo unspecified)	39.1
Cc1cc(CN2C[C@@H]3COC[C@]3(CNC(=O)c3ccco3)C2)no1	20.6
Nc1cc(C(=O)N2CCCC3(C=Cc4ccccc4O3)CC2)ccn1 (stereo unspecified)	34.8
COCC(=O)N1CCCC1c1nccnc1Nc1nc(C)cs1 (stereo unspecified)	39.7
CN(C)c1ccc(NC(=O)c2ccnn2C)nc1	-62.7
Cn1ccnc1C(=O)N[C@@H]1CN(CC2CCOCC2)[C@@H]2CCCO[C@@H]21	63.8
CC(=O)N1CCO[C@@H]2CN(C(=O)c3ccc4ccccc4c3)CC[C@@H]2C1	-57.1
OCCN(Cc1nc(-c2ccc3c(c2)OCO3)no1)Cc1cccs1	17.6
COc1ccc2c(c1)OC1(CCN(Cc3cccc(C)c3)CC1)CC2=O	37.2
